Reference: PubChem BioAssay (Tox21)
The source made the active and inactive calls. Entries that show only a call come without a potency. Calls come from the whole dose curve.

target: Acetylcholinesterase (Homo sapiens) (UniProt P22303); assay: Acetylcholinesterase (AChE) small molecule antagonists: enzyme-based qHTS assay (AID 1347397); conditions: Potency: AChE enzyme activity inhibition; outcome: AChE enzyme activity inhibition; series mostly up to 115 µM; note: nearly all actives have a fitted effect of over 55% in size
Sequence (P22303 whole entry, looked up): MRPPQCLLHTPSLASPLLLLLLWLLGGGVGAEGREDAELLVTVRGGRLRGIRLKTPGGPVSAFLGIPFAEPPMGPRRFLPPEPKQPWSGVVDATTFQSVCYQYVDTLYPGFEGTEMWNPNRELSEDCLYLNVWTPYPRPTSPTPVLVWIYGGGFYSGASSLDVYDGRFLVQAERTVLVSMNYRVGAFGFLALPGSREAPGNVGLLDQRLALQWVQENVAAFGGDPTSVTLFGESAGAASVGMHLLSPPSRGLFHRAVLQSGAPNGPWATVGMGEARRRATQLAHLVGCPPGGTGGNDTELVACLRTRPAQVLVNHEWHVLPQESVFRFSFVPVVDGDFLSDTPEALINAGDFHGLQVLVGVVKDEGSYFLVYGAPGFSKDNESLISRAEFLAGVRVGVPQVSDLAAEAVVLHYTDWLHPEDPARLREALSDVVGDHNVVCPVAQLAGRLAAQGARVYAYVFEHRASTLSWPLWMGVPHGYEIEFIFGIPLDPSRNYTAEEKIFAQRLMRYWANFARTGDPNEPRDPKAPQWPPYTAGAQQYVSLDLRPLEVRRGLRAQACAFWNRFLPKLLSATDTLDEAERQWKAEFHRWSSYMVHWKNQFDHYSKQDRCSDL
Summary of the method: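 rhAChE 50 mU/mL (dispensed) + cpd or DMSO, 30 min RT; add DTNB/acetylthiocholine cocktail, 10 min RT; colorimetric thiocholine readout. qHTS, 1536-well format.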

SMILES	Potency
COc1ccccc1N1CCN(CC(O)COc2cccc3ccccc23)CC1 (stereo not given)	inactive
C1CCCNCCC1	inactive
Cc1ccc(N=Nc2c(O)ccc3ccccc23)c(C)c1	inactive
CCCCCC(=O)OCCc1ccccc1	inactive
O=C(O)CCCl	inactive
CO[C@H]1O[C@H](CO)[C@@H](O)[C@H](O)[C@H]1O	inactive
CN=C(N)NC(=O)Nc1c(C)cccc1C	inactive
COc1ccc(NC(C)=O)cc1N	inactive
Cc1ccc(S(=O)(=O)NC(=O)NN2CCCCCC2)cc1	inactive
COc1ccc(C(=O)CC(=O)c2ccc(C(C)(C)C)cc2)cc1	inactive
COc1ccc(C(=O)c2ccccc2)c(O)c1	inactive
O=C1CCCC(=O)O1	inactive
Cc1ncc(CO)c(C=O)c1O	inactive
CC(C)OCCO	inactive
CC(COC(C)(C)C)OCCCO (stereo not given)	inactive
Cc1ccc2cccnc2c1	inactive
CC1(C)O[C@@H]2C[C@H]3[C@@H]4C[C@H](F)C5=CC(=O)CC[C@]5(C)[C@H]4[C@@H](O)C[C@]3(C)[C@]2(C(=O)CO)O1	inactive
O[C@@H]([C@H](O)[C@H](O)CBr)[C@H](O)CBr	inactive
Cc1ccc(C(=O)Oc2ccc(C(O)CNC(C)(C)C)cc2OC(=O)c2ccc(C)cc2)cc1 (stereo not given)	inactive
CC(=O)CC(=O)Nc1ccccc1	inactive
CC(C)C(=O)OCc1ccccc1	inactive
CCNc1ccccc1	inactive
CCn1ccnc1CC1COc2ccccc2O1 (stereo not given)	inactive
CCSC(=O)N(CC)CC	inactive
COc1cc2c(c(OC)c1OC)-c1ccc(OC)c(=O)cc1[C@@H](NC(C)=O)CC2	inactive
